The values below come from publication PMC7826789 (International Journal of Molecular Sciences, 2021).

What all share (details): Compound Concentration (nM):1000
Assay [1] deals with HIPK2.
Assay [2] relates to HIPK3.
Assay [3] has as its system HIPK4.
The test system of assay [4] is T1, HPK1.
T1 construct: gene MAP4K1

For assay [5], the system named is HUNK.
For assay [6], the system named is ICK.
The test system of assay [7] is IGF1R.
The test system of assay [8] is T2, IKK-alpha.
T2 construct: gene CHUK

Assay [9] concerns T3, IKK-beta.
T3 construct: gene IKBKB

Assay [10] has as its system T4, IKK-epsilon.
T4 construct: gene IKBKE
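Note: KINOMEscan scanMAX binding as percent activity remaining versus control; lower means stronger binding.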

Consider `O=C(Nc1n[nH]c2nc(-c3ccc(O)cc3)c(Br)cc12)C1CC1` [SB-725317], for which the “Percent Control” value in assay [1] is given as 36%; in assay [2], 30%; in assay [3] it was 100%; in assay [4], 86%; in [5], 100%; in assay [6], 1%. In addition, the “Percent Control” value was 100% in assay [7], 100% in assay [8], 100% in [9] and 84% in assay [10].
As to `Cl.O=C(O[C@H]1CN[C@H](C#Cc2cc3ncnc(Nc4ccc5c(cnn5Cc5ccccc5)c4)c3s2)C1)N1CCOCC1` [GSK200398A], the “Percent Control” value in assay [1] is reported as 77%; in [2], 92%; in assay [3], 92%; in assay [4], 100%; in assay [5], 100%; in assay [6] it was 96%. In addition, the “Percent Control” value in assay [7] turned out to be 97%; in [8] it was 100%; in [9] it was 100%; in assay [10], 100%.
In the case of `COc1cc(C=NNc2ncnc3c2cnn3-c2ccccc2)ccc1O` [GW513184X], the “Percent Control” value in assay [1] was determined as 91%; in assay [2] it was 75%; in [3], 67%; in [4], 100%; in assay [5], 58%; in assay [6] it was 91%. In addition, the “Percent Control” value in [7], in assay [8], in assay [9] and in assay [10] was 100% throughout.
Turning to `C[C@@H](Oc1cc(-n2cnc3ccc(OC4CCN(C)CC4)cc32)sc1C(N)=O)c1ccccc1Cl` [GSK579289A], the “Percent Control” value in assay [1] is given as 81%; in assay [2], 76%; in assay [3], 15%; in assay [4] it was 58%; in assay [5], 73%; in assay [6], 96%. Moreover, the “Percent Control” value was 69% in assay [7], 99% in assay [8], 100% in assay [9] and 76% in assay [10].
Regarding `CN(C)c1cc2c(Nc3ccc4c(cnn4Cc4ccccc4)c3)ncnc2cn1` [GW282974X], the “Percent Control” value is recorded as 90% in assay [1]; 100% in assay [2]; 79% in assay [3]; 100% in assay [4]; 100% in assay [5]; 90% in assay [6]. For the same compound, the “Percent Control” value in [7] came out at 100%; in assay [8], 92%; in assay [9] it was 100%; in [10] it was 76%.
Turning to `Cl.O=C(Nc1ccc(Oc2ccc3[nH]c(NC(=O)c4ccco4)nc3c2)cc1)Nc1cc(C(F)(F)F)ccc1F` [GW683134A], the “Percent Control” value was 100% in [1]; 100% in assay [2]; 16% in assay [3]; 44% in assay [4]; 63% in [5]; 100% in assay [6]. For the same compound, the “Percent Control” value in assay [7] is given as 100%; in assay [8], 24%; in assay [9], 88%; in [10], 100%.
As for `Cl.O=C(Nc1ccc(Oc2ccc3[nH]c(NC(=O)c4ccccc4)nc3c2)cc1)Nc1cc(C(F)(F)F)ccc1F` [GW709042A], the “Percent Control” value in assay [1] came to 98%; in assay [2] it was 100%; in assay [3], 13%; in [4], 75%; in assay [5], 90%; in assay [6], 100%. The “Percent Control” value in [7] is 100%; in assay [8], 75%; in assay [9], 100%; in assay [10] it was 86%.
For the compound `COc1ccc2cc(-c3c(-c4ccncc4)nc(-c4ccc(S(C)(=O)=O)cc4C)n3C)ccc2c1` [SB-633825], the “Percent Control” value in [1] came out at 82%; in assay [2], 70%; in assay [3], 63%; in [4], 85%; in [5] it was 100%; in assay [6] it was 69%. The “Percent Control” value in [7] stood at 79%; in assay [8] it was 57%; in assay [9] it was 66%; in [10], 82%.
As to `COc1cc(/C=N/Nc2ncnc3[nH]ncc23)ccc1O` [GW578748X], the “Percent Control” value in [1] worked out at 19%; in assay [2] it was 16%; in assay [3], 85%; in [4], 80%; in assay [5] it was 100%; in [6], 75%. The “Percent Control” value is recorded as 100% in [7], 14% in assay [8], 33% in assay [9] and 81% in assay [10].
On to `CC1=C(C(=O)Nc2ccc3[nH]ncc3c2)C(c2ccc3ccccc3c2)CC(=O)N1` (centres unmarked) [GSK270822A], for which the “Percent Control” value in assay [1] is 76%; in assay [2], 79%; in assay [3], 100%; in assay [4] it was 87%; in assay [5] it was 91%; in assay [6], 84%. For the same compound, the “Percent Control” value in [7] came to 85%; in assay [8] it was 69%; in assay [9], 72%; in assay [10] it was 87%.
In the case of `CN1CCN(C(=O)c2ccc(NC(=O)Nc3ccc(N(C)c4ccnc(Nc5ccc(CS(C)(=O)=O)cc5)n4)cc3)cc2)CC1.Cl` [GW830263A], the “Percent Control” value in assay [1] was found to be 77%; in assay [2], 71%; in assay [3] it was 74%; in assay [4], 2.6%; in assay [5] it was 35%; in assay [6] it was 44%. The “Percent Control” value in assay [7] is listed as 100%; in assay [8], 90%; in assay [9], 70%; in [10], 38%.
With `CC(C)COC(=O)c1ccc2c(c1)/C(=C/Nc1ccc(S(N)(=O)=O)cc1)C(=O)N2` [GW416981X], the “Percent Control” value in [1] is 75%; in [2] it was 63%; in assay [3], 100%; in [4] it was 48%; in assay [5] it was 100%; in [6], 44%. The “Percent Control” value in assay [7] was 100%; in assay [8] it was 69%; in [9], 100%; in assay [10], 16%.
On to `C/C(Nc1ccc(S(N)(=O)=O)cc1)=C1/C(=O)Nc2ccccc21` [GW335962X], for which the “Percent Control” value in assay [1] amounted to 93%; in [2], 97%; in assay [3], 84%; in assay [4], 100%; in [5], 100%; in [6], 92%. Also, the “Percent Control” value in assay [7] was found to be 95%; in assay [8] it was 92%; in [9], 100%; in assay [10] it was 63%.
Regarding `O=C1Nc2ccc(C(=O)c3ccco3)cc2C1=Cc1cc(Cl)c(O)c(Cl)c1` [GW406108X], the “Percent Control” value was found to be 5.3% in assay [1]; 5.4% in assay [2]; 59% in assay [3]; 96% in [4]; 46% in assay [5]; 68% in assay [6]. In addition, the “Percent Control” value was determined as 100% in assay [7], 96% in assay [8], 100% in assay [9] and 30% in assay [10].
Turning to `Cl.c1ccc(Cc2nc3ccc(Nc4ncnc5ccccc45)cc3[nH]2)cc1` [GR269666A], the “Percent Control” value in [1] was 100%; in assay [2], 100%; in assay [3], 100%; in [4], 98%; in assay [5] it was 100%; in assay [6], 100%. Also, the “Percent Control” value in assay [7], in [8], in [9] and in assay [10] was 100% each time.
With `Nc1ncnc2occ(-c3ccc(NC(=O)Nc4cc(C(F)(F)F)ccc4F)cc3)c12` [GW770249X], the “Percent Control” value is on record as 73% in [1]; 29% in assay [2]; 0% in assay [3]; 16% in assay [4]; 97% in [5]; 100% in assay [6]. Also, the “Percent Control” value was found to be 100% in assay [7], 18% in [8], 75% in assay [9] and 69% in assay [10].
For `Cc1cc(O)cc(C)c1/C=C/c1cncc(C(N)=O)c1` [GW435821X], the “Percent Control” value in assay [1] turned out to be 98%; in assay [2] it was 100%; in [3], 100%; in [4], 100%; in [5], 100%; in assay [6] it was 100%. Further, the “Percent Control” value in assay [7] is 100%; in assay [8], 100%; in assay [9], 100%; in assay [10] it was 90%.
For `COc1cc(N2CCN(C(C)C)CC2)ccc1Nc1nc(Nc2ccc(F)cc2C(=O)NC[C@@H](O)CO)c2cc[nH]c2n1` [GSK1392956A], the “Percent Control” value in assay [1] is on record as 23%; in assay [2], 44%; in assay [3], 1.4%; in [4], 86%; in assay [5], 83%; in assay [6], 100%. For the same compound, the “Percent Control” value was 9.8% in assay [7], 100% in [8], 97% in assay [9] and 78% in assay [10].
Consider `NS(=O)(=O)c1ccc(N/N=C2\C(=O)Nc3ccc(-c4cnco4)cc32)cc1` [GW276655], for which the “Percent Control” value in assay [1] was found to be 28%; in assay [2] it was 20%; in [3] it was 51%; in [4], 100%; in assay [5] it was 61%; in assay [6] it was 8.8%. Further, the “Percent Control” value is on record as 83% in assay [7], 55% in assay [8], 76% in assay [9] and 82% in assay [10].
For `CN(C)CCNC(=O)Nc1ccc(N(C)c2ccnc(Nc3ccc(CS(C)(=O)=O)cc3)n2)cc1.Cl` [GW830900A], the “Percent Control” value in assay [1] stood at 94%; in assay [2], 81%; in [3], 85%; in assay [4], 30%; in assay [5], 55%; in [6] it was 70%. Further, the “Percent Control” value in [7] was 100%; in assay [8], 100%; in assay [9], 97%; in assay [10] it was 100%.
